Results on 40 sequences are retold here after the supplement of paper PMC6555819.

The assay concerns VDR:RXRa (NR concentration 270 nM, RXRa partner concentration 90 nM). As to the kind of experiment: PBM binding z-score (relative to random genomic background probes); higher = stronger binding; sequences stand for … in GC…GCGATTGACAGCGTAGAATGAAGG
The procedure:
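Protein-binding microarray (Agilent 4x180K custom design, double-stranded 60-nt probes: 5' GC cap, 34-nt variable region, 24-nt constant primer region; full probe sequence given). Purified or IVT nuclear receptor:RXRα heterodimers (3:1 NR:RXRα, mostly 270:90 nM) or homodimers were incubated for 1 h in PBS with 2% milk and no ligand, then detected with Alexa488 antibodies. Fluorescence from o1-orientation probes (~5 replicates averaged) was converted to z-scores against 500 random hg19 background probes. Variable regions are seed direct-repeat (DR0–DR5) sites, all their single-nucleotide variants and half-site ablations.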
On to AGAATGAGGCTATTAAGATCAGGGAATTGCGGTC, for which the PBM binding z-score was -0.0838. To CGAACTAGGTCAGAACAGAACAGTGAAGGATGAT belongs -0.0419; to GGAACGAGGGCAAGATGATAGCAGAGTTTGATGG, 0.221; to TAGCCTAGGTCATGCGGGCCAGTCTAGTGTCGGC, 2.82. Next, TCTCGGAGGACACGAACGGTCAGAGCTCGACATC: 0.073.

Sequence GATACAGGGTCAGCTAGAGGCCAGAGTTTGGAAA had a PBM binding z-score of 3.36. Next, GCAGACAGGTGAAACGAAGGTAACTCAGGGTGGC: -0.301; ACTCGGAGAACAAAGGTCAGAGCTACGCCAGTGA: 2.77; TCTATTACTTGAAGGGCAACCGACGAGTCCGTTT: 1.28.

Consider CGTCCAAGGTCAGAGAGGTCAGTTAATGCCGAGT, for which the PBM binding z-score turned out to be 7.74. As to ATCGAAAGGACGAAGGTGAGTATACCCACCCGAA, the PBM binding z-score is -0.276. Next, ATCTTTAGGTAACAAGTTCAGTGAAAGAGAGGAC: 1.81; CGTCCATGGTCATAGGAGGTCAGTGAAGACAGAT: 2.94.

As to AGTCAAAGTTCAGGACGAGGTAGCGTAAAGCACG, the PBM binding z-score was found to be 2.43. To CCTAGCAGGCCAGGGTCCCTCAAGCATTTCGCTT belongs -0.596.

Consider CCAGCTAGGTCATGGTCAGCTAATCTACAGTATG, for which the PBM binding z-score came out at 1.6. Next, ATCTCTAGGTAAAGAAAGTTCAGTGAATGCAAAT: 2.17. Sequence ATCTCTAGGTAACCCAGTTCAGTGAATGCCGAAC had a PBM binding z-score of 2.74. In the case of CCGAGTAGTTTATGGGGCATTCAGGCAACGGTGA, the PBM binding z-score was -0.229. Next, CAGCCTAGGTCAGGGCGAGTATAGGAGGAACGTT: 0.552; CCTAGTTGGTCATGAGGTCACACACCGGATATGA: 4.97. Next, GCTTGTAGATCAAGGTTACGAAAGACTAAGCTAA: 0.359.

Sequence TCGAGTAGGTCAGGGGCATTCAGAATGGCGTCGA came in with a PBM binding z-score of 1.55. TTACCAAGGTGGGCTGAGGTCGTTGATCCAACTC showed a PBM binding z-score of 2.6. To TCGAGTAGGTTGCCAATGGGGCATTCAGCTTTCT belongs -0.316; to ATCGAAAGGTCGAGGCGAGTATAGAGAAAGGGAA, 2.33; to TAGCCTAGGTCAGTCAGGGGCCAGTATAGAAAGC, 0.785. Turning to TATACAGGGTCAAAGGCCCGAGTACGAATGTCGA, the PBM binding z-score was found to be 4.53.

For CGTAAAAGTTCAACTAAGGTAACGTAAAGCACGC, the PBM binding z-score turned out to be 4.33. To CCTACTGGGACAAAAAGGTCATTGATGCCGATAA belongs 4.78. Regarding CAAACTAGGTCACAGAGGTCACAGTCCGTGCGTA, the PBM binding z-score was 7.66. For the sequence CGAACGAGGGCATGAGTTGTTAGCAAATGCCGAT, the PBM binding z-score is 0.896. In turn, GGAACGAGGGCACTCGAGTTGATAGCATGGCGAT gave a PBM binding z-score of 2.64.

The sequence CCTGCTAGGTCATGGTCAGCTACTCTACAGTATG returned a PBM binding z-score of 1.46.

On to ACAGACAGGTGATGAAGGTAACTGAGGCTATCAT, for which the PBM binding z-score came out at 0.346. In turn, GCTCGGCGGACAAGGTCAGAGCTTTGTCCGTAGA came in with a PBM binding z-score of 0.376. Next, ACTAGTTGGTCAGCCGAGGTCACACACAATTCGG: 4.66; GCATATAGGTATTACAAGGTGAAAGTCCGATTGT: 0.134. Sequence GCTTGTAGATCAAGGTTAAGCAAGACTAAGCTAA had a PBM binding z-score of 0.0624. Next, CCTGCTAGGTCATGGTCCGCTAATCTACAGTATG: 1.27.
